Source: the supplement of paper PMC10849652
Targets with a hit are over-represented here; the source holds about 8,800 in all. About 0.5% of all pairs of compound and target were hits. Unmarked numbers belong to inactive results.

How the values were obtained:
Test in all cases: log2 fold change, soluble protein after heating vs DMSO (PISA); higher = thermal stabilisation; K562 lysate, 10 uM; active = over 0.2 and 3.5 SD of the protein, either way, in both replicates (recomputed)
[1] = compound: CS(=O)(=O)CCNCc1ccc(-c2ccc3ncnc(Nc4ccc(OCc5cccc(F)c5)c(Cl)c4)c3c2)o1 [lapatinib]
Summary of the method: (§1)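 Dounce homogenisation of K562 pellets in PBS pH 7.4 with 1 mM MgCl2 produced a crude extract, used at 1 mg/mL protein. Exposure to 10 μM compound lasted 30 min, and aliquots were then heated for 3 min across 48°C-58°C, pooled and brought to 0.5% NP-40 at 4°C. The supernatant after 21,000xg for 90 min was quantified by TMTpro 16plex LC-MS/MS with channel sums equalised. Duplicate values are given as log-two fold change in thermal stability relative to solvent controls.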

[2] = compound: CS(=O)(=O)N1CCN(Cc2cc3nc(-c4cccc5[nH]ncc45)nc(N4CCOCC4)c3s2)CC1 [pictilisib]
Summary of the method: as §1

[3] = compound: C[C@@H](Oc1cc(-c2cnn(C3CCNCC3)c2)cnc1N)c1c(Cl)ccc(F)c1Cl [crizotinib]
Summary of the method: as §1

[4] = compound: C[C@H](C1=CC=C(C=C1)C(=O)NC2=C3C=CNC3=NC=C2)N
Summary of the method: as §1

[5] = compound: C[C@H](Nc1ncnc2nc[nH]c12)c1cc2cccc(Cl)c2c(=O)n1-c1ccccc1 [duvelisib]
Summary of the method: as §1

[6] = compound: Cc1cc(Nc2cc(CN3CCOCC3)c3nc(C)c(Cc4ccc(Cl)cc4F)n3n2)n[nH]1 [gandotinib]
Summary of the method: as §1

[7] = compound: Cc1cc(Nc2cc(N3CCN(C)CC3)nc(Sc3ccc(NC(=O)C4CC4)cc3)n2)n[nH]1 [tozasertib]
Summary of the method: as §1

[8] = compound: Cc1ccc(-n2nc(C(C)(C)C)cc2NC(=O)Nc2ccc(OCCN3CCOCC3)c3ccccc23)cc1 [doramapimod]
Summary of the method: as §1

[9] = compound: Cc1ccc(NC(=O)c2ccc(CN3CC[C@H](N(C)C)C3)c(C(F)(F)F)c2)cc1Nc1nccc(-c2cncnc2)n1 [bafetinib]
Summary of the method: as §1

[10] = compound: Cc1cccc(CC(=O)N2CCc3c2ccc(-c2cn(C)c4ncnc(N)c24)c3F)n1
Summary of the method: as §1

[11] = compound: Cc1cn(-c2cc(NC(=O)c3ccc(C)c(Nc4nccc(-c5cccnc5)n4)c3)cc(C(F)(F)F)c2)cn1 [nilotinib]
Summary of the method: as §1

[12] = compound: Cc1nc(Nc2n[nH]c3c2CN(C(=O)N[C@H](CN(C)C)c2ccccc2)C3(C)C)c2sccc2n1
Summary of the method: as §1

[13] = compound: Cc1nc(Nc2ncc(C(=O)Nc3c(C)cccc3Cl)s2)cc(N2CCN(CCO)CC2)n1 [dasatinib]
Summary of the method: as §1

[14] = compound: Cc1ncc(-c2ccnc(Nc3ccc(S(C)(=O)=O)cc3)n2)n1C(C)C
Summary of the method: as §1

[15] = compound: Cn1cc(-c2ccc3c(c2)CCN3C(=O)Cc2cccc(C(F)(F)F)c2)c2c(N)ncnc21
Summary of the method: as §1

[16] = compound: Cn1cc(CNCC2CCN(c3ncc(C(=O)NO)cn3)CC2)c2ccccc21 [quisinostat]
Summary of the method: as §1

[17] = compound: Cn1cncc1[C@@](N)(c1ccc(Cl)cc1)c1ccc2c(c1)c(-c1cccc(Cl)c1)cc(=O)n2C [tipifarnib]
Summary of the method: as §1

[18] = compound: NC(=O)Nc1cc(-c2cccc(F)c2)sc1C(=O)N[C@H]1CCCNC1
Summary of the method: as §1

[19] = compound: NC(=O)c1cnc(N[C@@H]2CCCC[C@@H]2N)nc1Nc1cccc(-n2nccn2)c1
Summary of the method: as §1

[20] = compound: NC1(c2ccc(-c3nc4ccn5c(=O)[nH]nc5c4cc3-c3ccccc3)cc2)CCC1
Summary of the method: as §1

Target: HECTD4 (UniProt J3KPF0)
- log2 fold change [1]: -0.024
- log2 fold change [2]: -0.043
- log2 fold change [3]: -0.127
- log2 fold change [4]: -0.005
- log2 fold change [5]: -0.004
- log2 fold change [6]: -0.024
- log2 fold change [7]: 0.01
- log2 fold change [8]: -0.002
- log2 fold change [9]: -0.083
- log2 fold change [10]: 0.101
- log2 fold change [11]: 0.014
- log2 fold change [12]: -0.009
- log2 fold change [13]: -0.077
- log2 fold change [14]: -0.007
- log2 fold change [15]: 0.037
- log2 fold change [16]: -0.145
- log2 fold change [17]: 0.016
- log2 fold change [18]: 0.02
- log2 fold change [19]: 0.011
- log2 fold change [20]: 0.017

Target: HIST2H2AA3 (UniProt Q6FI13)
- log2 fold change [1]: 0.001
- log2 fold change [2]: -0.016
- log2 fold change [3]: 0.049
- log2 fold change [4]: 0.555 (active)
- log2 fold change [5]: -0.044
- log2 fold change [6]: -0.143
- log2 fold change [7]: 0.022
- log2 fold change [8]: -0.088
- log2 fold change [9]: 0.159
- log2 fold change [10]: -0.171
- log2 fold change [11]: 0.135
- log2 fold change [12]: -0.098
- log2 fold change [13]: 0.081
- log2 fold change [14]: 0.035
- log2 fold change [15]: -0.041
- log2 fold change [16]: 0.064
- log2 fold change [17]: 0.058
- log2 fold change [18]: 0.076
- log2 fold change [19]: 0.01
- log2 fold change [20]: 0.048

Target: GTPBP2 (UniProt Q9BX10)
Sequence of UniProt Q9BX10 (Q9BX10 whole entry, looked up): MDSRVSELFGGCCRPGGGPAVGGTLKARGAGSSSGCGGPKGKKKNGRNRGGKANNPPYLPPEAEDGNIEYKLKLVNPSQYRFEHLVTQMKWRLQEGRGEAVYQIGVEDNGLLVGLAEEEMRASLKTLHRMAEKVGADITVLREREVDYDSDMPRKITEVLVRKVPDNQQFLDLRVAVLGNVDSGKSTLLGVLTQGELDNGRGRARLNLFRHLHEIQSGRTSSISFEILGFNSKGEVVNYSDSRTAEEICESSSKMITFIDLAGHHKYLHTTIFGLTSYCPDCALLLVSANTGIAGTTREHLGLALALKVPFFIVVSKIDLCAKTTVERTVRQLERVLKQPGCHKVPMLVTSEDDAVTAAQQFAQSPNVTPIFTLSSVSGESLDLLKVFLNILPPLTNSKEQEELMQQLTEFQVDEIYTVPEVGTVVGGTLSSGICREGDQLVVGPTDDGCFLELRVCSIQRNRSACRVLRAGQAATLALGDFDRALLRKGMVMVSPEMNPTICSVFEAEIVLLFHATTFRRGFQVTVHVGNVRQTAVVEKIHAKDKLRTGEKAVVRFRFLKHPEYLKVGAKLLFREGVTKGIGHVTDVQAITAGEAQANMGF
- log2 fold change [1]: 0.064
- log2 fold change [2]: -0.056
- log2 fold change [3]: -0.052
- log2 fold change [4]: 0.021
- log2 fold change [5]: 0.043
- log2 fold change [6]: -0.098
- log2 fold change [7]: -0.048
- log2 fold change [8]: 0.027
- log2 fold change [9]: -0.038
- log2 fold change [10]: 0.009
- log2 fold change [11]: 0.016
- log2 fold change [12]: -0.009
- log2 fold change [13]: -0.023
- log2 fold change [14]: -0.014
- log2 fold change [15]: 0.005
- log2 fold change [16]: -0.136
- log2 fold change [17]: -0.079
- log2 fold change [18]: 0.042
- log2 fold change [19]: 0.04
- log2 fold change [20]: 0.046

Target: HNRNPD isoform 2 (UniProt Q14103)
Sequence of UniProt Q14103 (Q14103 whole entry, looked up): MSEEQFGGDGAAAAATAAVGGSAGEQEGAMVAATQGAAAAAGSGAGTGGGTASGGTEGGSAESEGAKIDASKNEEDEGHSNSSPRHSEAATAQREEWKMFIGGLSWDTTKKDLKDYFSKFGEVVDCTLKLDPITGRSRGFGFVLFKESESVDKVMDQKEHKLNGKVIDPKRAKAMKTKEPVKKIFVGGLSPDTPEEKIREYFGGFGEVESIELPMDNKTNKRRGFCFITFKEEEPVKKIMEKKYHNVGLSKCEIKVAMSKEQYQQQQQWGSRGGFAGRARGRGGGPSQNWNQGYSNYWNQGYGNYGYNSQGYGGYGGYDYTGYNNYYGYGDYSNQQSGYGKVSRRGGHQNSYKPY
- log2 fold change [1]: 0.047
- log2 fold change [2]: 0.043
- log2 fold change [3]: 0.034
- log2 fold change [4]: 0.559 (active)
- log2 fold change [5]: 0.015
- log2 fold change [6]: -0.085
- log2 fold change [7]: 0.004
- log2 fold change [8]: -0.023
- log2 fold change [9]: 0.095
- log2 fold change [10]: -0.108
- log2 fold change [11]: -0.047
- log2 fold change [12]: 0
- log2 fold change [13]: -0.02
- log2 fold change [14]: 0.009
- log2 fold change [15]: -0.05
- log2 fold change [16]: 0.139
- log2 fold change [17]: 0.029
- log2 fold change [18]: -0.025
- log2 fold change [19]: 0.015
- log2 fold change [20]: -0.008

Target: HAUS2 (UniProt Q9NVX0)
Sequence of UniProt Q9NVX0 (Q9NVX0 whole entry, looked up): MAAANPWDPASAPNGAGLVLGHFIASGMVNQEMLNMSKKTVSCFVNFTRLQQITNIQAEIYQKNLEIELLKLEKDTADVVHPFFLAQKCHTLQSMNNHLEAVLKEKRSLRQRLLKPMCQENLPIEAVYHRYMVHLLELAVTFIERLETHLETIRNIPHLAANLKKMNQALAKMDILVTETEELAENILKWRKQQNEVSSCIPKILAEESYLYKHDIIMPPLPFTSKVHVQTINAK
- log2 fold change [1]: -0.033
- log2 fold change [2]: -0.187
- log2 fold change [3]: -0.055
- log2 fold change [4]: 0.167
- log2 fold change [5]: 0.049
- log2 fold change [6]: -0.159
- log2 fold change [7]: 0.067
- log2 fold change [8]: -0.047
- log2 fold change [9]: 0.005
- log2 fold change [10]: -0.017
- log2 fold change [11]: 0.036
- log2 fold change [12]: -0.033
- log2 fold change [13]: -0.028
- log2 fold change [14]: 0.069
- log2 fold change [15]: 0.05
- log2 fold change [16]: -0.04
- log2 fold change [17]: -0.034
- log2 fold change [18]: -0.014
- log2 fold change [19]: -0.094
- log2 fold change [20]: 0.037

Target: ILK (UniProt Q13418)
Sequence of UniProt Q13418 (Q13418 whole entry, looked up): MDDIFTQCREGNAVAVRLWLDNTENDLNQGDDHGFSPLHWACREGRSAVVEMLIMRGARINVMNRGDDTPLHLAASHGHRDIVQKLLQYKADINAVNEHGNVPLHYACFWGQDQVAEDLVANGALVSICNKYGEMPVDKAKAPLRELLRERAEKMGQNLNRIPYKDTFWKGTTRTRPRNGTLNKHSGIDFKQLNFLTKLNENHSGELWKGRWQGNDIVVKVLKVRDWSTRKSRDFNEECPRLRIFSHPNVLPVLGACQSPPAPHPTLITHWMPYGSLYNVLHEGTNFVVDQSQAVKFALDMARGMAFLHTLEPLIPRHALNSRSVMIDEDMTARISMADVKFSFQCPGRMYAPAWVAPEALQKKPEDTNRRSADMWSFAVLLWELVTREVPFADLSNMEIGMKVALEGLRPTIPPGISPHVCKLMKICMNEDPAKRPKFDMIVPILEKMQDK
- log2 fold change [1]: 0.01
- log2 fold change [2]: -0.005
- log2 fold change [3]: -0.038
- log2 fold change [4]: 0.01
- log2 fold change [5]: -0.036
- log2 fold change [6]: -0.015
- log2 fold change [7]: 0.005
- log2 fold change [8]: 0.004
- log2 fold change [9]: -0.002
- log2 fold change [10]: 0.007
- log2 fold change [11]: 0.01
- log2 fold change [12]: -0.066
- log2 fold change [13]: 0.071
- log2 fold change [14]: 0
- log2 fold change [15]: 0.014
- log2 fold change [16]: -0.076
- log2 fold change [17]: -0.001
- log2 fold change [18]: 0.097
- log2 fold change [19]: -0.022
- log2 fold change [20]: -0.036

Target: IMMT (UniProt Q16891)
Sequence of UniProt Q16891 (Q16891 whole entry, looked up): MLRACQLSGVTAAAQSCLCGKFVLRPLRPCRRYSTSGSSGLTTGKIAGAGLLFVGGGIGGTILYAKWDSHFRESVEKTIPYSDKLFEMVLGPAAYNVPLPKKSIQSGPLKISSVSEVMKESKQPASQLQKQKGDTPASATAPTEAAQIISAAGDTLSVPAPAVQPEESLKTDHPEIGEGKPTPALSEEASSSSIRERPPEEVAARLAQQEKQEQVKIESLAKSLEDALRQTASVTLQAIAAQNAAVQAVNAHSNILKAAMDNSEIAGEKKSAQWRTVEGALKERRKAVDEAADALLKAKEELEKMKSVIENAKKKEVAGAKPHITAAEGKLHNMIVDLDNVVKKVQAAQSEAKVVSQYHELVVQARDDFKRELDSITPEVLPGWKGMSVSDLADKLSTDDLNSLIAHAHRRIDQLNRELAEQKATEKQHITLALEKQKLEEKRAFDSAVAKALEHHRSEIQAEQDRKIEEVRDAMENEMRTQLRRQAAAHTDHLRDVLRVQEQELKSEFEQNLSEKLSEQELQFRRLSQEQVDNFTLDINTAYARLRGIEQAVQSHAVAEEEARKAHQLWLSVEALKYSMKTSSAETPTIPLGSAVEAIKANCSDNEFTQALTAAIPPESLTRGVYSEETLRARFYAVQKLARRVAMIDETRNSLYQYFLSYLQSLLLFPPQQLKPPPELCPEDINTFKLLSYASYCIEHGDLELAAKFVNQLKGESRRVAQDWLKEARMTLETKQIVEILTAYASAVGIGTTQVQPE
- log2 fold change [1]: -0.058
- log2 fold change [2]: 0.001
- log2 fold change [3]: -0.049
- log2 fold change [4]: -0.006
- log2 fold change [5]: -0.039
- log2 fold change [6]: -0.134
- log2 fold change [7]: 0.02
- log2 fold change [8]: 0.011
- log2 fold change [9]: -0.053
- log2 fold change [10]: 0.023
- log2 fold change [11]: -0.009
- log2 fold change [12]: 0.016
- log2 fold change [13]: -0.075
- log2 fold change [14]: 0.037
- log2 fold change [15]: 0.01
- log2 fold change [16]: 0.041
- log2 fold change [17]: -0.005
- log2 fold change [18]: -0.007
- log2 fold change [19]: -0.017
- log2 fold change [20]: -0.035

Target: HSD17B12 (UniProt Q53GQ0)
Sequence of UniProt Q53GQ0 (Q53GQ0 whole entry, looked up): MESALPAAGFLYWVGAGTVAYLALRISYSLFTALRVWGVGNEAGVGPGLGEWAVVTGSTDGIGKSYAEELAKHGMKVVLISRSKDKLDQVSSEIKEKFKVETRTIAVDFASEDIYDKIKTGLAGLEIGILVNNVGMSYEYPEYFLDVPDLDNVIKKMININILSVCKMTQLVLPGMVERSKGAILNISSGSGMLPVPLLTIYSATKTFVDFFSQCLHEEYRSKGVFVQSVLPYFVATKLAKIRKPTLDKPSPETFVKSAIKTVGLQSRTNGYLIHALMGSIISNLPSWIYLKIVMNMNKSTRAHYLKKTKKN
- log2 fold change [1]: 0.31 (active)
- log2 fold change [2]: -0.034
- log2 fold change [3]: -0.025
- log2 fold change [4]: -0.158
- log2 fold change [5]: -0.08
- log2 fold change [6]: 0.41 (active)
- log2 fold change [7]: 0.011
- log2 fold change [8]: 0.047
- log2 fold change [9]: -0.019
- log2 fold change [10]: 0.149
- log2 fold change [11]: -0.024
- log2 fold change [12]: -0.04
- log2 fold change [13]: 0.016
- log2 fold change [14]: 0.033
- log2 fold change [15]: 0.007
- log2 fold change [16]: 0.073
- log2 fold change [17]: -0.118
- log2 fold change [18]: 0.058
- log2 fold change [19]: 0.012
- log2 fold change [20]: -0.045
